# TEAD-YAP inh – TEAD-YAP interaction inhibition; HEK-TIYL cells, TEAD-Gal4/YAP UAS-luciferase luminescence; inhibition, % at 9.12 µM; 1.4% of 640,000 active; AID 1259422; in the data active = inhibition above about 32%;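 note: 0% = median of test compound wells and 100% = reference inhibitor wells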
# MITF primary – blocks human microphthalmia-associated transcription factor; O75030; AlphaScreen MITF homodimerization, bead proximity signal; inhibition, % at 2.6 µM; 0.91% of 650,000 active; AID 1259374; in the data active = inhibition above about 50%;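 note: 0% = vehicle wells with protein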
# Target sequence (O75030 whole entry, looked up): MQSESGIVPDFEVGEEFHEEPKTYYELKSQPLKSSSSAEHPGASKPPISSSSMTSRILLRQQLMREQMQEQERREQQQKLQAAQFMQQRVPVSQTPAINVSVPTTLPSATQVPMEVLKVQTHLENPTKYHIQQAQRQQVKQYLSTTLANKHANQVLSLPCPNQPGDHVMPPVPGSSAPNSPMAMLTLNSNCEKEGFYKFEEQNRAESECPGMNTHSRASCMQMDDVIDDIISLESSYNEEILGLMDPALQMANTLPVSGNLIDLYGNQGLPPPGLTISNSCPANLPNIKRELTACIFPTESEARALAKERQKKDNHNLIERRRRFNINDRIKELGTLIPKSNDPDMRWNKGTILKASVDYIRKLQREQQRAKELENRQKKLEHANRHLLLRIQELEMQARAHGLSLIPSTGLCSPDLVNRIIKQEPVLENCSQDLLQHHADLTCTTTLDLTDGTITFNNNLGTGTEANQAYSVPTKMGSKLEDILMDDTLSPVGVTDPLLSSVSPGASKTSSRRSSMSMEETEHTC
# GPR151 ag – activates the human receptor GPR151; PathHunter beta-arrestin GPR151 cells, luminescence; activation, % at 11.2 µM; 1% of 650,000 active; AID 1508602; in the data active = activation above about 4.9%;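 note: 0% = median of compound wells and 100% = cells with positive control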
# FBW7 activator – activators of human E3 ligase FBW7. AlphaScreen FBW7–phospho-cyclin E peptide binding, activator screen. normalized activity (activation), % at 26.1 µM. 0.13% of 650,000 active; in the data active = normalized activity above about 1.9%;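 note: purified mutant Fbw7 with reduced substrate affinity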
# The depositor's hits bear a star; . = not tested or not shown. Sampled rows, rich in hits. Any-hit rate of the full collection: about 3.4%.
SMILES,TEAD-YAP inh,MITF primary,GPR151 ag,FBW7 activator
C(=N\Nc1nnc2c(n1)[nH]c1ccccc12)/c1ccccn1,56*,27,0,-2
COc1cc(C(=O)NCc2ccc(CC(C)C)nc2SC)cc(OC)c1OC,5,1,1,0
CCOc1ccc2ccccc2c1/C=C1/SC(=O)N(CC(=O)OC)C1=O,42*,12,-1,0
Cc1cc(OCC(=O)Nc2ccc(S(=O)(=O)Nc3nccs3)cc2)ccc1C(C)C,-17,10,1,0
OCCNc1nc(Nc2ccccn2)nc2c1ncn2-c1ccccc1,34*,8,0,0
CCc1c(C)nc2sc(C(=O)c3ccc(C(=O)c4sc5nc(C)c(CC)c(C)c5c4N)cc3)c(N)c2c1C,-5,-6,-1,0
Cc1cc(C(=O)N=c2sc3cc4c(cc3n2C)OCCO4)nn1C,38*,6,-4,0
COc1ccc(OCC(=O)Nc2nccs2)cc1,68*,2,-7,0
COc1ccc(S(=O)(=O)N2CCN(Cc3cc(OC)ccc3OC)CC2)cc1,1,5,0,0
O=C(Nc1nc(CCC(=O)N2CCCCCC2)cs1)NC1CCCCC1,41*,-2,2,0
CC1=C(C(=O)OCc2ccc3c(c2)OCO3)C(c2ccc([N+](=O)[O-])cc2)NC(=O)N1 (configuration not stated),76*,4,0,0
COc1cc(NS(=O)(=O)c2ccc3c(c2)oc(=O)n3C)cc(OC)c1OC,48*,-2,1,0
Cc1ccc2nc(NC(=O)CSCC(=O)OCC(=O)c3ccccc3)sc2c1,68*,2,-1,0
O=C(NCCCCCCNC(=O)Nc1cccnc1)Nc1cccnc1,57*,-5,0,0
COc1ccc(C2C(C(=O)/C=C/c3ccccc3)=C(O)C(=O)N2CCCCCC(=O)O)cc1 (configuration not stated),1,3,-1,0
O=C(NCc1ccccc1Cl)c1ccc2c(=O)n(-c3ccccc3)c(=S)[nH]c2c1,-2,-7,0,0
Cc1ccc(C(=O)Nc2nnc(SCC(=O)Nc3ccc(F)c([N+](=O)[O-])c3)s2)cc1,83*,-3,1,0
COc1ccc(C(=O)Nc2cccnc2)cc1OC,-18,-2,-1,0
COC1COC(=O)C/C=C/[C@@H](C)COC(=O)[C@H](COCc2ccccc2)NC(=O)C/C=C/[C@H]1C (some centres not stated),.,-20,0,0
CC(=O)N1CCc2c(sc(NC(=O)/C=C/c3ccc([N+](=O)[O-])cc3)c2C#N)C1,2,2,0,0
COc1cnc(Nc2ccc(N3CCOCC3)cc2)nc1-c1ccc(S(C)(=O)=O)cc1,12,18,1,-1
CCCOc1ccc(S(=O)(=O)NCc2ccncc2)c2ccccc12,32*,16,0,0
O=C(c1cc2ccccc2oc1=O)N(Cc1ccccc1F)CC1CCCO1 (configuration not stated),0,-3,1,0
CC1=C(C#N)C(c2cc(Cl)ccc2OC(F)F)C(C#N)=C(C)N1,44*,-5,-1,0
COc1ccc(-c2nc(NCCCN3CCCC3=O)c3ncn(-c4ccsc4)c3n2)cc1,58*,-18,-1,0
SMILES,TEAD-YAP inh,MITF primary,GPR151 ag,FBW7 activator
Cc1ccc(-c2ncn(-c3ccc(Nc4cc(Nc5ccccc5C(N)=O)c(C)cn4)cc3)n2)cn1,38*,-15,4,0
CCN1C(=O)C2C(c3ccc(O)c(OC)c3)NC(C)(C(=O)OC)C2C1=O (configuration not stated),45*,2,3,0
Nc1ccc2oc(-c3cc(Br)ccc3Cl)nc2c1,41*,-3,0,0
CC1=NN(c2cccc(F)c2)C(=O)C1,3,-9,-1,-1
COc1ccc2nc(NC(=O)c3sc4nc(C)[nH]c(=O)c4c3C)sc2c1,5,13,0,0
COCCn1c(C)cc(C(=O)CSc2nnc3ccccn23)c1C,55*,-6,-6,0
CC(C)n1cnc2c(NC3CC3)nc(Nc3cnccn3)nc21,38*,8,2,0
COc1cccc(-c2cn3nc4c(nc3n2)CCCC4)c1,66*,-1,-8,0
CC1(C)CC(=O)C2=C(C1)Nc1ccccc1NC2c1ccsc1 (configuration not stated),5,5,-1,0
CC1=CC(C)(C)N(C(=O)c2cccc(C)c2)c2ccc(OC(=O)c3ccc(F)cc3)cc21,5,15,-1,0
CCOC(=O)C(C)Oc1ccc2c(=O)c(-c3ccc(OC(C)C)cc3)coc2c1 (configuration not stated),0,-4,1,0
COc1ccc(C(=O)n2c(=S)nc3cccc(C)n32)cc1,11,-2,2,0
COc1ccc(OC)c(C2CC(=O)c3c([nH]c(C(=O)OCCOC(C)C)c3C)C2)c1 (configuration not stated),45*,-7,1,0
CCc1ccc(OCC(=O)Nc2ccc(C(=O)OCCOC)cc2)cc1,6,14,-1,0
CN1CCCN(Cc2ccc(C(F)(F)F)cc2)CC1,0,49,1,0
Cc1ccc(-c2nc(Nc3ccccc3)s[n+]2CS(=O)(=O)c2ccccc2)cc1,66*,9,-5,0
Cn1c(=O)c2c(nc(SCC(=O)O)n2Cc2ccccc2)n(C)c1=O,-3,16,1,0
O=C(N/N=C/c1ccccc1Cl)c1cccs1,-53,-2,-4,0
COc1ccc2o/c(=N/NC(N)=S)c(C(N)=O)cc2c1,-36,-13,0,0
COC(=O)C1=C(C)NC2=C(C(=O)CC(C)(C)C2)C1c1cccc(Cl)c1Cl (configuration not stated),2,0,1,2.0*
COc1cc(OC)c(NC(=O)c2ccc(N3CC4CC(C3)c3cccc(=O)n3C4)c(NC(=O)c3c(F)cccc3F)c2)cc1Cl (configuration not stated),-2,-4,0,0
Cc1cccc(OCC(=O)Nc2ccc(-c3cn[nH]c3)cc2)c1,-5,-3,0,0
CCCN(CCC)Cc1c(C(=O)N/N=C/c2ccc(O)cc2O)nnn1-c1nonc1N,71*,36,0,0
c1ccc(-c2ccccn2)nc1,-7,-14,-1,0
O=C(NCCc1ccc(O)cc1)c1cccc(Nc2ccc(N3CCOCC3)cc2)n1,57*,2,0,0
CC[C@H](C)[C@@H]1NC(=O)[C@H]2CN(C(=O)c3ccc(-c4ccccc4)cc3)CCN2C1=O,2,-10,1,0
CCCN(CCC)c1ncnc(N)c1[N+](=O)[O-],61*,-11,-2,0
CCC1=Nc2cc(C(=O)NCC(OC)OC)ccc2Sc2ccccc21,36*,5,0,0

# Assay outcomes as filed in PubChem BioAssay.
